# PubChem BioAssay (NCI)
# This is part of a sample that, as a whole, favours compounds with a hit. Of some 83,000 tested, about 20% had one in any assay.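 Growth was measured after 48 h exposure to one concentration of compound in 96-well plates. Values under 10 count as active.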 Unmarked numbers belong to inactive results. Active and inactive are the calls of the source.
# Assays:
# Experiment in all cases: NCI-60 one-dose screen, 48 h (100 = growth as untreated, 0 = no growth, -100 = all killed)
# Settings in all cases: 10 µM unless noted
# NCI-H23 lung = test system: NCI-H23 lung
# NCI-H226 lung = test system: NCI-H226 lung
# NCI-H322M lung = test system: NCI-H322M lung
# HOP-62 NSCLC = test system: HOP-62 NSCLC
# NCI-H460 lung = test system: NCI-H460 lung
# HOP-92 NSCLC = test system: HOP-92 NSCLC
# NCI-H522 lung = test system: NCI-H522 lung
# A549/ATCC NSCLC = test system: A549/ATCC NSCLC
# 786-0 renal = test system: 786-0 renal
# COLO 205 colon = test system: COLO 205 colon
# DU-145 prostate = test system: DU-145 prostate
# K-562 leukemia = test system: K-562 leukemia
# MALME-3M melanoma = test system: MALME-3M melanoma
# MDA-MB-231 breast = test system: MDA-MB-231 breast
# RXF 393 renal = test system: RXF 393 renal
# SF-268 CNS = test system: SF-268 CNS
# SF-295 CNS = test system: SF-295 CNS
# SF-539 CNS = test system: SF-539 CNS
# UACC-257 melanoma = test system: UACC-257 melanoma
# M14 melanoma = test system: M14 melanoma
Compound,growth (NCI-H23 lung),growth (NCI-H226 lung),growth (NCI-H322M lung),growth (HOP-62 NSCLC),growth (NCI-H460 lung),growth (HOP-92 NSCLC),growth (NCI-H522 lung),growth (A549/ATCC NSCLC),growth (786-0 renal),growth (COLO 205 colon),growth (DU-145 prostate),growth (K-562 leukemia),growth (MALME-3M melanoma),growth (MDA-MB-231 breast),growth (RXF 393 renal),growth (SF-268 CNS),growth (SF-295 CNS),growth (SF-539 CNS),growth (UACC-257 melanoma),growth (M14 melanoma)
CC[C@@H]1NC(=O)[C@@H]2CCCCN2C(=O)[C@@H]2CCCN2C(=O)[C@@H](NC(=O)[C@H](Cc2cc(F)cc(F)c2)NC(=O)Nc2ccc(C3CC3)cc2F)[C@H](C)OC(=O)[C@@H]2C[C@@H](C)CN2C1=O,25.7%,15.5%,41.1%,26.7%,13.5%,-3.81% (active),19.9%,19.9%,16.4%,-40.4% (active),20%,10.4%,16.9%,-31.2% (active),-4.47% (active),22%,-10.1% (active),24.1%,10.7%,16.8%
N#C/C(C(=O)c1ccccc1)=C1/C(=O)Nc2ccccc21,102%,104%,100%,86.3%,106%,105%,97.6%,106%,6.59% (active),105%,105%,88.6%,108%,93.2%,113%,95.7%,98.5%,97.3%,95.4%,35.6%
O=C1/C(=C\c2cccn2Cc2ccccc2)c2ccccc2N1c1c(Cl)cccc1Cl,68.7%,53.1%,54.8%,77.2%,42.7%,1.73% (active),88.9%,53.1%,89%,-6.31% (active),95.2%,87.6%,54%,28.9%,68%,80.6%,77.5%,95.4%,87.2%,77%
CC(=O)Nc1ccc2nc3ccc(NC(C)=O)cc3[n+](-c3ccccc3)c2c1,104%,127%,109%,103%,108%,136%,88%,106%,102%,109%,117%,57.1%,115%,66.3%,101%,97.5%,121%,89.3%,94.5%,107%
CCn1cc(-c2cc(-c3ccc(Cl)cc3)nc(N)n2)c(-c2ccc(Br)cc2)n1,79.4%,86.1%,92.6%,74.7%,95.4%,74.2%,48.7%,64.7%,89.4%,85.7%,99.4%,77.4%,93.8%,60.6%,94.8%,94.8%,84.3%,87.3%,73.5%,74.5%
Cc1ccc(S(=O)(=O)n2cc(C(=O)C(=O)N3CCCCC3)c3ccccc32)cc1,55.1%,87.5%,92.9%,80.3%,91.9%,-0.0596% (active),70.2%,120%,88.7%,109%,97.1%,69.9%,84.8%,75.2%,113%,78%,60.4%,90.6%,101%,89.4%
O=C(N/N=C/c1c(Cl)cccc1Cl)c1cccc(Nc2ccnc(C(F)(F)F)c2)c1,89.7%,78.7%,108%,86.6%,82.1%,60.5%,87%,107%,81.9%,89.4%,120%,104%,113%,76.8%,111%,125%,90.3%,92.9%,102%,80.8%
